The results in this text go back to PubChem BioAssay (NCI).

About 79,000 compounds went through this panel and 15% of them were active in at least one assay; those are over-represented in the sample as a whole. The source made the active and inactive calls. Rule as the data show it: active = growth inhibition above about 70%; inactive = the rest.

One experiment can be described thus: NCI Yeast Anticancer Drug Screen. Data for the rad50 strain (AID 155).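 Also: 0% = growth of vehicle-only cultures of the same strain.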 To be noted: S. cerevisiae rad50 strain growth inhibition; at 11.0 µM; stronger effect = higher value. The procedure, abridged: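 Cells are treated with compound, grown, and their growth is then scored against vehicle-only cultures of the same repair-deficient yeast strain.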
Take `C/C(=N\NC(=S)SCc1ccccc1)c1ccccn1`: the growth inhibition was 69% (inactive).
For `CC[C@@]1(O)C(=O)OCc2c1cc1n(c2=O)Cc2cc3c(N)cccc3nc2-1`, the growth inhibition was 88% (active).
Take `CN(C)c1ccc(Sc2ccc3nc(N)nc(N)c3c2)cc1`: the growth inhibition is 8% (inactive).
As to `CC(=O)OCCOCNC(=S)N/N=C(\C)c1cnccn1`, the growth inhibition was 15% (inactive).
Still for that read-out and setting: the result for `COc1ccc(C2c3cc4c(cc3OC(C)(O)C2C)OCO4)c(OC)c1` (stereo not drawn) reads 0% (inactive).
The same measure, in the same setting: then `COc1cc(C2SCC(=O)N2c2ccc(-c3ccc(-n4c(-c5ccccc5)nc5ccccc5c4=O)cc3)cc2)cc(OC)c1OC` (stereo not drawn), with 1% (inactive); and `COc1ccc(Br)c(C(=O)Sc2nnnn2-c2cccc(Cl)c2)c1`, with 6% (inactive).
On to `O=C(NNc1ccnc2cc(Cl)ccc12)/C(=C\c1ccccc1Cl)NC(=O)c1ccccc1`, for which the growth inhibition was 14% (inactive).
Same read-out and setting: then `CSC(=S)Nc1cccc(C)n1`, with -11% (inactive).
As for `O=C(/C=C\c1ccc(Cl)cc1Cl)c1cccs1`, the growth inhibition was 0% (inactive).
Turning to `COc1ccc(-c2cn(-c3ccc(I)cc3)c3ncnc(N)c23)cc1`, the growth inhibition was -2% (inactive).
The same measure, in the same setting: then `CN(C)c1ccc(C(C#N)=C(C#N)C#N)cc1`, with 6% (inactive); and `COc1cc(/C=C2\CCc3ccccc3C2=O)cc(OC)c1OC`, with -17% (inactive).
On to `CC(C)/C(Cl)=N\OC(=O)Nc1cccc(Cl)c1`, for which the growth inhibition is -26% (inactive).
`CC1(C)[C@@H]2CC[C@]1(C)[C@H](OC(=O)CSC#N)C2`: the growth inhibition was 20% (inactive).
On to `NNC(=O)CCc1ccc2ccc3ccccc3c2c1`, for which the growth inhibition is 9% (inactive).
`COc1ccc(/C(C)=N/OC(=O)c2c(-c3ccccc3Cl)noc2C)cc1CN1CCOCC1`: the growth inhibition was -20% (inactive).
For the compound `C=CC(C)(O)CCC1C(=C)C(O)CC2C(C)(C)CCCC12C` (stereo not drawn), the growth inhibition is 19% (inactive).
In the case of `S=C(Nc1ccc(Cl)c(Cl)c1)SCc1ccc2c(c1)OCO2`, the growth inhibition is 99% (active).
Same read-out and setting: then `COc1cc(C2C3=C(COC3=O)Oc3cc4c(cc32)OCO4)ccc1O` (stereo not drawn), with -10% (inactive); and `S=C(Nc1ccc(Cl)cc1)SC1CCCCC1`, with 96% (active); and `Nc1nc(-c2cccnc2)cc(-c2cc(-c3cccnc3)nc(N)n2)n1`, with 2% (inactive).
For the compound `COC1=CC(=O)C2C(C1=O)C(c1ccc(Cl)cc1)[C@@H]2C` (stereo partly drawn), the growth inhibition was 98% (active).
Consider `c1ccc(-c2nc3cccnc3s2)cc1`, for which the growth inhibition is 5% (inactive).
Consider `O=[N+]([O-])c1cc(CCl)ccc1CCl`, for which the growth inhibition is 84% (active).
Same read-out and setting: then `COc1ccc(/C=C2\SC(=S)N(/C=C/c3nc4ccccc4[nH]c3=O)C2=O)cc1OC`, with 12% (inactive); and `CCCN(CCC)CC(O)c1cc(-c2ccc(Cl)cc2)nc2c(C)c(Cl)ccc12` (stereo not drawn), with 98% (active).
With `O=C(Nc1ccccc1)OCCc1ccc(Cl)c(Cl)c1`, the growth inhibition was 29% (inactive).
As to `CC(O)C(O)C(O)C(/C=N\Nc1ccccc1)=N/Nc1ccccc1` (stereo not drawn), the growth inhibition is 10% (inactive).
With `C#CCCCc1ccccc1`, the growth inhibition is -36% (inactive).
`CC(=O)Cc1ccc[cH-]1.[Fe+2].c1cc[cH-]c1`: the growth inhibition is 22% (inactive).
The same measure, in the same setting: the result for `Cc1cc(I)ccc1N` reads -13% (inactive); that for `FC(F)(F)c1cc(NC(=S)N2c3ccccc3-n3cccc3C2c2cccnc2)cc(C(F)(F)F)c1` (stereo not drawn), 9% (inactive).
Still for that read-out and setting: the result for `CC(C)(CN1CCCCC1)C(=O)CC(SCCS(=O)(=O)O)c1ccc(Br)cc1` (stereo not drawn) reads -1% (inactive); that for `C[Si](C)(C)CNC(=O)OCc1ccccc1`, 1% (inactive); that for `CC(C(=O)N1C(=O)N(C(=O)[C@H](C)C(O)c2ccccc2)[C@H](c2ccccc2)[C@H]1c1ccccc1)[C@@H](O)c1ccccc1` (stereo partly drawn), -9% (inactive).
`Oc1cccc2c(Cl)ccnc12`: the growth inhibition is 98% (active).
On the same count and under the same terms, then `O=C1C=CC(=C(c2ccccc2)c2ccccc2)c2ccccc21`, with -1% (inactive); and `S=C(S)NN1CCOCC1`, with 29% (inactive).

The same experiment, now with this note: S. cerevisiae rad50 strain growth inhibition; at 33.0 µM; stronger effect = higher value.
Consider `C/C(=N\NC(=S)SCc1ccccc1)c1ccccn1`, for which the growth inhibition is 95% (active).
`CC[C@@]1(O)C(=O)OCc2c1cc1n(c2=O)Cc2cc3c(N)cccc3nc2-1`: the growth inhibition is 86% (active).
Same read-out and setting: the result for `CN(C)c1ccc(Sc2ccc3nc(N)nc(N)c3c2)cc1` reads 5% (inactive).
Regarding `CC(=O)OCCOCNC(=S)N/N=C(\C)c1cnccn1`, the growth inhibition was 46% (inactive).
Take `COc1ccc(C2c3cc4c(cc3OC(C)(O)C2C)OCO4)c(OC)c1` (stereo not drawn): the growth inhibition was 9% (inactive).
For `COc1cc(C2SCC(=O)N2c2ccc(-c3ccc(-n4c(-c5ccccc5)nc5ccccc5c4=O)cc3)cc2)cc(OC)c1OC` (stereo not drawn), the growth inhibition was 3% (inactive).
Same read-out and setting: then `COc1ccc(Br)c(C(=O)Sc2nnnn2-c2cccc(Cl)c2)c1`, with 42% (inactive); and `O=C(NNc1ccnc2cc(Cl)ccc12)/C(=C\c1ccccc1Cl)NC(=O)c1ccccc1`, with 33% (inactive).
Regarding `CSC(=S)Nc1cccc(C)n1`, the growth inhibition is 28% (inactive).
Take `O=C(/C=C\c1ccc(Cl)cc1Cl)c1cccs1`: the growth inhibition was 0% (inactive).
As for `COc1ccc(-c2cn(-c3ccc(I)cc3)c3ncnc(N)c23)cc1`, the growth inhibition was 1% (inactive).
With `CN(C)c1ccc(C(C#N)=C(C#N)C#N)cc1`, the growth inhibition is 11% (inactive).
The same measure, in the same setting: then `COc1cc(/C=C2\CCc3ccccc3C2=O)cc(OC)c1OC`, with 26% (inactive); and `CC(C)/C(Cl)=N\OC(=O)Nc1cccc(Cl)c1`, with -1% (inactive); and `CC1(C)[C@@H]2CC[C@]1(C)[C@H](OC(=O)CSC#N)C2`, with 68% (inactive).
`NNC(=O)CCc1ccc2ccc3ccccc3c2c1`: the growth inhibition was 7% (inactive).
Same read-out and setting: the result for `COc1ccc(/C(C)=N/OC(=O)c2c(-c3ccccc3Cl)noc2C)cc1CN1CCOCC1` reads 21% (inactive); that for `C=CC(C)(O)CCC1C(=C)C(O)CC2C(C)(C)CCCC12C` (stereo not drawn), 61% (inactive).
The same measure, in the same setting: then `S=C(Nc1ccc(Cl)c(Cl)c1)SCc1ccc2c(c1)OCO2`, with 99% (active).
Take `COc1cc(C2C3=C(COC3=O)Oc3cc4c(cc32)OCO4)ccc1O` (stereo not drawn): the growth inhibition was 35% (inactive).
In the case of `S=C(Nc1ccc(Cl)cc1)SC1CCCCC1`, the growth inhibition was 99% (active).
With `Nc1nc(-c2cccnc2)cc(-c2cc(-c3cccnc3)nc(N)n2)n1`, the growth inhibition was 4% (inactive).
The same measure, in the same setting: then `COC1=CC(=O)C2C(C1=O)C(c1ccc(Cl)cc1)[C@@H]2C` (stereo partly drawn), with 98% (active).
For the compound `c1ccc(-c2nc3cccnc3s2)cc1`, the growth inhibition was 9% (inactive).
The same measure, in the same setting: the result for `O=[N+]([O-])c1cc(CCl)ccc1CCl` reads 97% (active); that for `COc1ccc(/C=C2\SC(=S)N(/C=C/c3nc4ccccc4[nH]c3=O)C2=O)cc1OC`, 61% (inactive).
Take `CCCN(CCC)CC(O)c1cc(-c2ccc(Cl)cc2)nc2c(C)c(Cl)ccc12` (stereo not drawn): the growth inhibition was 96% (active).
Take `O=C(Nc1ccccc1)OCCc1ccc(Cl)c(Cl)c1`: the growth inhibition was 66% (inactive).
For the compound `CC(O)C(O)C(O)C(/C=N\Nc1ccccc1)=N/Nc1ccccc1` (stereo not drawn), the growth inhibition is 63% (inactive).
With `C#CCCCc1ccccc1`, the growth inhibition is -24% (inactive).
The same measure, in the same setting: the result for `CC(=O)Cc1ccc[cH-]1.[Fe+2].c1cc[cH-]c1` reads 22% (inactive).
As to `Cc1cc(I)ccc1N`, the growth inhibition was 91% (active).
Regarding `FC(F)(F)c1cc(NC(=S)N2c3ccccc3-n3cccc3C2c2cccnc2)cc(C(F)(F)F)c1` (stereo not drawn), the growth inhibition was 3% (inactive).
As for `CC(C)(CN1CCCCC1)C(=O)CC(SCCS(=O)(=O)O)c1ccc(Br)cc1` (stereo not drawn), the growth inhibition was 24% (inactive).
The same measure, in the same setting: then `C[Si](C)(C)CNC(=O)OCc1ccccc1`, with 19% (inactive).
On to `CC(C(=O)N1C(=O)N(C(=O)[C@H](C)C(O)c2ccccc2)[C@H](c2ccccc2)[C@H]1c1ccccc1)[C@@H](O)c1ccccc1` (stereo partly drawn), for which the growth inhibition is 41% (inactive).
As to `Oc1cccc2c(Cl)ccnc12`, the growth inhibition is 97% (active).
`O=C1C=CC(=C(c2ccccc2)c2ccccc2)c2ccccc21`: the growth inhibition is 8% (inactive).
With `S=C(S)NN1CCOCC1`, the growth inhibition is 23% (inactive).
